Screens from PubChem BioAssay.
G9a block = blocks human histone lysine methyltransferase G9a | G9a H3K9 monomethylation, AlphaScreen, 2 h | Potency, µM (top dose mostly 102 µM), usual class: inhibitors | hit rate 8.8% among 350,000 | AID 504332; note: nearly all actives have a fitted effect of over 75% in size
Target sequence (Q96KQ7 913-1193 limits assumed): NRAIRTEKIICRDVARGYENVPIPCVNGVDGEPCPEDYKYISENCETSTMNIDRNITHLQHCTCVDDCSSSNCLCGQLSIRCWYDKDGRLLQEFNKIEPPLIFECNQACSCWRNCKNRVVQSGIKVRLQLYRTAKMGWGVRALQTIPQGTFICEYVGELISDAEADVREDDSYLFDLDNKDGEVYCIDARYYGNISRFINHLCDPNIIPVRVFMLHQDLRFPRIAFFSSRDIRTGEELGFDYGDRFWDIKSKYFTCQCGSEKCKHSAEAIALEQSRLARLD
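G9a (20 nM) preincubated 15 min RT with compounds, then 500 nM biotinylated H3K9 peptide and 20 uM SAM added; 2 h RT reaction. Monomethyl-H3K9 product detected by AlphaScreen with anti-H3K9me1 antibody, streptavidin donor and anti-rabbit IgG acceptor beads.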
JMJD2A Tudor inh = inhibitors of human JMJD2A Tudor domain. O75164. AlphaScreen JMJD2A-Tudor / H3K4me3 peptide binding. Potency, µM (series often up to 114 µM), usual class: inhibitors. hit rate 4.4% among 390,000. AID 504339; note: nearly all actives have a fitted effect of over 50% in size
BAZ2B inh = inhibitors of human BAZ2B bromodomain. AlphaScreen BAZ2B-H3K14Ac peptide displacement. Q9UIF8. Potency, µM (titrated, usually from 114 µM), most hits filed as inhibitors. hit rate 4.4% among 360,000; note: nearly all actives have a fitted effect of over 60% in size
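AlphaScreen displacement: compounds (up to 110uM) incubated 30 min at room temperature with a preformed 50 nM BAZ2B/50 nM biotinylated H3K14Ac peptide complex in PBS pH 7.4 with Tween-20. Donor and acceptor beads at 10 ug/mL final added, 20 min light-protected before reading.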
CtBP-E1A inh = blocks the CtBP interaction with E1A | activity change, % (no concentration beside the values) | AlphaScreen GST-E1A/His-CtBP binding, 1536-well; hits give low values | hit rate 0.49% among 340,000; in the data active = activity change below about -65%; inconclusive = mostly about -30% to -63%
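Steps: dispense buffer (Tris pH 8.0, NaCl 300 mM, TCEP 1 mM, BSA, Tween 20); add 5X protein mix (GST-E1A, His-CtBP, 125 nM each); pin 23 nL compound; 2 h at 37 °C, dark; add 5X beads (50 ug/mL); 1 h; read.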
Six1-Eya2 inh = blocks human Six1 binding to Eya2; AlphaScreen GST-Six1/His-Eya2 binding, biochemical; hits give low values; activity change, % (test concentration not listed); Q15475+O00167; hit rate 0.56% among 360,000; in the data active = activity change below about -65%; inconclusive = mostly about -30% to -63%
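AlphaScreen luminescence read after one hour at 37 °C in darkness. Pin-transferred compounds met GST-Six1 and His-Eya2 protein (5X stock 250 nM/500 nM) plus glutathione donor and Ni-chelate acceptor beads (5X, 50 ug/mL).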
HP1b chromo inh = HP1-beta chromodomain-methylated histone interaction inhibition | P83916 | AlphaScreen HP1-beta / biotin-H3K9me3 peptide binding | Potency, µM (doses to about 114 µM), actives largely listed as inhibitors | hit rate 0.56% among 390,000; note: nearly all actives have a fitted effect of over 70% in size
Target sequence (P83916 whole entry, looked up): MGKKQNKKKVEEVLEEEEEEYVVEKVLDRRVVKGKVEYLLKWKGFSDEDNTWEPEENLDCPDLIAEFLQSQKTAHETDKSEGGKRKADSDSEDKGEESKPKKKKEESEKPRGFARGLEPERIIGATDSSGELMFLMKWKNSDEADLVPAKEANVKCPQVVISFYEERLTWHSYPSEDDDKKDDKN
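Compound inhibition of the preformed complex between 50 nM HP1-beta and 50 nM biotinylated H3K9me3 peptide was read by AlphaScreen. Buffer was PBS pH 7.4 with 0.01% Tween-20. Incubations ran 30 min at room temperature, with 10 ug/mL donor/acceptor beads.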
Hits are given with their value; - = inactive; ? = inconclusive; . = no result given; [ ] = another dose, or the depositor's remark. In the library only some 10% were active in any assay of this set; here they are far more common. Unless noted, calls come from the whole dose curve; as a rule, active = well fitted inhibition curve with a large enough effect; inconclusive = small, poorly fitted or top-dose-only effect; inactive = no such curve, though single readings can be large or run the other way.

SMILES | G9a block | JMJD2A Tudor inh | BAZ2B inh | CtBP-E1A inh | Six1-Eya2 inh | HP1b chromo inh
COc1ccc2[nH]c(C(=O)O)c(NS(=O)(=O)c3ccc(C)cc3C)c2c1 | 39.8µM | - | - | - | - | -
CC1CCC(NC(=O)c2ccc(CS(=O)(=O)c3cccc(C(F)(F)F)c3)o2)CC1 (stereo not given) | - | - | ? | . | . | -
C(=N\Nc1nc2ccccc2[nH]1)/c1ccccn1 | - | ? | 25µM | . | ? | -
O=S(=O)(c1ccc(Cl)cc1)N1CN(CC2CCCO2)c2nc3ccccc3nc21 (stereo not given) | 40µM | - | - | - | - | -
COCCCn1c(=S)[nH]c(C)c(C)c1=O | . | 22.4µM | - | - | - | -
CS(=O)(=O)N1CCN(c2ccc(NC(=O)c3ccc(-c4ccc(Cl)cc4)o3)cc2)CC1 | - | - | - | - | - | -
O=C(O)CCCCCNC(=O)c1ccc(Br)cc1 | 50µM | - | ? | - | - | -
COCCCN1C(=O)/C(=C\c2ccc3c(c2)OCO3)C(C(=O)OC)=C1C | - | - | - | - | - | -
CCCN(CCC)C(=O)Cn1c(=O)n(-c2ccc(CC)cc2)c(=O)c2c3c(sc21)CCC3 | - | - | - | . | . | -
CCc1ccc(S(=O)(=O)c2nnn3c2nc(Nc2cc(OC)cc(OC)c2)c2cc(Cl)ccc23)cc1 | - | - | - | . | . | -
CCOc1ccccc1NC(=O)C1CCN(C(=O)Cc2ccccc2)CC1 | - | - | - | - | - | -
CC(C)c1ccc(S(=O)(=O)N2CCN(C(=O)C3CCN(C(=O)c4ccc(F)cc4)CC3)CC2)cc1 | ? | - | - | - | - | -
COc1ccc(CN(CC(=O)NC2CCCC2)C(=O)c2csnn2)cc1 | - | - | - | - | - | -
CNC(=O)c1sccc1SCc1c(Cl)cccc1Cl | - | - | - | - | - | -
Cc1cccc(-c2noc(-c3ccc(NCc4ccccc4)c([N+](=O)[O-])c3)n2)c1 | - | - | - | . | . | -
CSc1ccccc1NC(=S)N/N=C/c1cccn1Cc1cccc(C)c1 | 25.1µM | - | 8.91µM | - | - | -
CCCSCCCNC(=O)CN1C(=O)COc2ccc(S(=O)(=O)N3CCCCCC3)cc21 | - | - | - | . | . | -
CC1=C(C(N)=O)C(c2cccc(C)c2)n2nc(-c3ccc(Cl)cc3)nc2N1 (stereo not given) | - | - | - | . | . | -
Cc1oc(-c2cccc(Cl)c2)nc1CN1CCCC(C(=O)NC(C)c2ccc3c(c2)OCCO3)C1 (stereo not given) | 50.1µM | ? | ? | - | - | -
O=C1OC2(c3ccccc31)c1cc(I)c(O)c(I)c1Oc1c2cc(I)c(O)c1I | ? | . | 10µM | . | . | .
CSc1ccccc1C(=O)Nc1ccc(C)cc1C | ? | - | - | - | - | -
CC(=O)C1=C(O)C(=O)N(c2ccc(O)cc2)C1c1ccccc1F (stereo not given) | 79.4µM | - | - | - | - | -
C#CCOCCOCCOCCNc1nc(N2CCN(C(=O)CCCCCCCCCCNC(=O)[C@@H](CCSC)n3cc(CCO)nn3)CC2)nc(N2CCN(C(=O)CCCCCCCCCCNC(=O)[C@H]([C@@H](C)CC)n3cc(CCCCCN)nn3)CC2)n1 | -[2.33 µM] | 56µM | ? | - | - | ?
COc1cnc(-c2ccccn2)nc1Sc1c(Cl)cccc1Cl | -[12.7 µM] | - | - | - | - | -
CCn1c(CSCc2ccc(C)cc2)nnc1SCC(=O)N1CCN(c2ccccc2)CC1 | ? | ? | ? | - | - | -
SMILES | G9a block | JMJD2A Tudor inh | BAZ2B inh | CtBP-E1A inh | Six1-Eya2 inh | HP1b chromo inh
CCOc1ccc(/C=C2\SC(=S)N(CCC(=O)Nc3ccccc3C(=O)O)C2=O)cc1 | 35µM | - | ? | - | - | -
Cc1cc(NC(=O)COC(=O)CNS(=O)(=O)c2c(F)cc(F)cc2Br)no1 | . | - | . | - | - | -
CC(C)CC(=O)Nc1ccc(C(=O)CN2CCN(c3ccc(O)cc3)CC2)cc1 | 5µM | ? | 50µM | - | - | -
O=C(Nc1cccc(Cl)c1)c1ccc(OC(=S)N2CCOCC2)cc1 | - | - | - | - | - | -
CC1(C(=O)Nc2cccc(C(F)(F)F)c2)Cc2c(-c3cccc(C(N)=O)c3)ccnc2O1 (stereo not given) | . | . | . | - | - | .
CCOC(=O)c1c(C)oc2c1c1c(c3ccccc32)OCN(Cc2ccccn2)C1 | -[0.501 µM] | ? | 44.7µM | - | ? | -
Cc1cccc(C)c1NC(=O)CN(CC(=O)O)CC(=O)O | -[12.7 µM] | . | . | . | . | .
Clc1ccc(Nc2nc(C3CC3)cs2)cc1 | 40µM | - | - | - | - | -
CS(=O)(=O)N(CC(=O)NC1CC2CCC1C2)c1ccc(Oc2ccccc2)cc1 (stereo not given) | - | - | - | - | - | -
COc1ccc(CNC(=O)CCc2c(C)nn(-c3ccc(N4CCOCC4)nn3)c2C)c(OC)c1 | - | - | - | . | . | -
